HT1080 IDH1KD tx: kills HT-1080 cells with IDH1 knockdown. HT-1080 IDH1 knockdown viability, ATP luminescence, 48 h. Potency, µM (titrated, usually from 46.1 µM), for the others: top-dose activity, negative = toxicity, usual class: cytotoxic. 360,000 tested, 2% active. AID 686971;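 further: potency means the concentration at half of the fitted maximal effect; 0% = DMSO wells and -100% = cell-free medium wells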
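% activity derives from luminescence (CellTiter-Glo), normalised to DMSO and no-cell wells. HT-1080-IDH1KD cells, 750/well, had 48 h compound exposure at 37 °C.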
DT40 TDP1 no CPT: qHTS for Inhibitors of human tyrosyl-DNA phosphodiesterase 1 (TDP1): qHTS in cells in absence of CPT; DT40 Tdp1-/- hTDP1 cells, no CPT, ATP luminescence, 48 h; 420,000 tested, 15% active; AID 686978, 2013; Potency, µM (highest dose often 46.2 µM), for the others: at the highest dose activity change, negative = growth inhibition, actives largely listed as inhibitors; further: potency means the concentration at half of the fitted maximal effect; nearly all actives have a fitted effect of over 55% in size
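Chicken DT40 Tdp1-/- cells stably complemented with human TDP1 were seeded at 400 cells/well with DMSO in place of 20 nM camptothecin. After compound pinning, cells grew at least 48 hr at 37 °C; viability read by CellTiter-Glo luminescence.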
HT1080NT lethal: kills 2HG-producing HT-1080-NT fibrosarcoma cells; HT-1080-NT fibrosarcoma viability, CellTiter-Glo ATP luminescence, 48 h; Potency, µM (series often up to 46.1 µM), for inactives: at the highest dose activity, negative = less viability, actives largely listed as cytotoxic; 360,000 tested, 1.6% active;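 further: NT is the 2HG producing partner of a matched IDH1 knockdown line; potency means the concentration at half of the fitted maximal effect; 0% = DMSO-treated cells and -100% = media-only wells without cells; nearly all actives have a fitted effect of over 55% in size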
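Luminescent CellTiter-Glo readout after 48 hours of compound exposure at 37 degrees C defined viability of HT-1080-NT cells. Activity was normalized to DMSO wells and cell-free media wells; concentration-response curves were fitted and assigned curve classes.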
IL1B secr inh: inflammasome signaling inhibition, IL-1 beta readout. THP-1 LPS/ATP IL-1B secretion, AlphaLISA, 16 h; active compounds read low. activity change, % at 57.5 µM. 360,000 tested, 4.7% active; in the data active means activity change below about -50%; inconclusive means mostly about -30% to -49%
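Secreted IL-1B measured by AlphaLISA bead assay after 16 h compound exposure of THP-1 cells; compounds (final up to 57.5 uM) added 1 h before LPS (250 ng/mL) and ATP (1.25 mM) stimulation; lower signal means less secretion.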
DT40 TDP1 CPT: DT40-hTDP1 cell growth loss with CPT. chicken DT40 Tdp1-/-;hTDP1 cells + 20 nM CPT, ATP luminescence, 48 h. Potency, µM (titrated, usually from 46.2 µM), for inactives: at the top dose activity change, negative = growth inhibition, actives largely listed as inhibitors. 420,000 tested, 12% active. AID 686979; further: potency means the concentration at half of the fitted maximal effect; nearly all actives have a fitted effect of over 55% in size
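Chicken DT40 Tdp1-/- cells stably complemented with human TDP1 were seeded at 400 cells/well in medium containing 20 nM camptothecin, exposed to pin-transferred compounds, and grown at 37 °C for at least 48 hr. Viability was read as ATP luminescence.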
The depositor's hits bear a star; i = inactive; ? = inconclusive; · = not tested or not shown; [ ] = another dose, or the depositor's remark. Hits are enriched below; roughly 19% of the tested compounds scored in any of these assays. Unless noted, the call rests on the fitted dose curve; in most records, active means well fitted curve in the direction sought with a large enough effect; inconclusive means small, poorly fitted or top-dose-only effect, or another doubt; inactive means no such curve, though single readings can be large; an effect the other way counts as inactive or inconclusive. Unless noted, on the % scale 0 is the no-effect control and ±100 the full control effect.

SMILES | HT1080 IDH1KD tx | DT40 TDP1 no CPT | HT1080NT lethal | IL1B secr inh | DT40 TDP1 CPT
CC1CCC(Nc2nc3c(-c4cccc(C(F)(F)F)c4)nnn3c3ccccc23)CC1 (configuration not stated) | · | 29.1µM* | · | · | ?
CC(=O)C1=C(C)NC(=O)CC1c1ccccc1Cl (configuration not stated) | -1.6% | -24.4% | -0.5% | -25.8 | -0.2%
Cc1cc(C)c2c(-n3cccc3)c(C(=O)NCC(C)c3ccccc3)sc2n1 (configuration not stated) | · | 20.6µM* | · | · | 20.6µM*
COc1ccc(Nc2ccc(S(=O)(=O)N3CCCCC3)cc2[N+](=O)[O-])cc1 | -26.5% | 16.4µM* | ? | -27.4 | ?
Fc1cccc(Cc2c(-c3ccccc3)nc3c4ccccc4ccn23)c1 | -27.8% | 16.4µM* | -6.9% | 5.4 | ?
CC(=O)Nc1ccc(S(=O)(=O)N(CC(=O)NC2CC2)Cc2ccccc2)cc1 | -5.9% | -23.0% | 0.1% | -3.6 | -26.6%
Cn1c(=NC(=O)c2ccccc2[N+](=O)[O-])sc2cccc(F)c21 | 3.8% | 2.7% | 7.6% | -9.0 | 3.0%
CCC(C(=O)Nc1ccccc1C(=O)OC)n1c(C)c2cnn(-c3ccccc3)c(=O)c2c1C (configuration not stated) | · | ? | · | · | 25.9µM*
CN(C)c1ccc(C(=O)NNC(=O)C23CC4CC(CC(C4)C2)C3)cc1 | -0.6% | ? | 0.8% | -17.1 | 0.5%
Cc1nn(C)c(Cl)c1CN1CCOc2ccc(CN3CCC(Oc4cccnc4)CC3)cc2C1 | · | 8.2µM* | · | · | 10.3µM*
O=C(CN1C(=O)C(=O)N(CCC2=CCCCC2)C1=O)c1c[nH]c2ccccc12 | -7.7% | ? | -4.1% | -58.8* | -13.1%
COc1cc(CNCc2cc3cc(C)ccc3nc2-c2ccc(F)cc2)cc(OC)c1OC | · | -14.0% | · | · | -13.0%[9.04 µM]
CCOC(=O)c1cc2occc2n1CC(=O)Nc1ccc(OC)cc1OC | -5.7% | ? | -3.6% | 6.7 | 23.1µM*
Cc1ccc(/C=C2\C(=O)Nc3ccccc32)o1 | -7.3% | 3.66µM* | 3.9% | 1.5 | 1.46µM*
COc1ccc(NC(=O)CN(C)C(=O)CNC(=O)c2ccc(C)s2)cc1 | 1.0% | 8.0% | 1.9% | 14.3 | -4.4%
CCOc1ccc(N2CC(O)(c3cccs3)[N+]3=C2CCCC3)cc1 (configuration not stated) | -11.0% | ? | -4.3% | -15.2 | ?
Cc1cccc(CN2CCN(C3CN(Cc4cn(Cc5cccc(Cl)c5)nn4)S(=O)(=O)C3)CC2)c1 (configuration not stated) | 1.9% | 14.6µM* | -1.4% | 4.2 | 18.4µM*
CNC(=O)COc1ccc2oc3c(c2c1)CCCC3 | 9.9% | -7.1% | 25.2% | 8.0 | 7.6%
Cc1ccc(-n2nc(-c3ccc(OC(F)(F)F)cc3)cc2N)cc1C | -18.9% | -5.6% | -29.1% | -5.6 | 6.1%
Cc1ccc(-c2csc(C3=C(O)CN(NC(=O)c4ccco4)C3=N)n2)cc1 | 13.8% | -0.8% | ? | -2.2 | -3.7%
COCCn1c(C)cc(O)c(C(c2ccccc2Cl)N2CCN(c3ccccc3)CC2)c1=O (configuration not stated) | · | -27.3% | · | · | 6.5%
COc1ccc(Br)c(C(=O)Nc2cc3c(cc2N2CCCC2)n(C)c(=O)c(=O)n3C)c1 | · | 20.6µM* | · | · | 16.4µM*
CCOC(=O)CCS(=O)(=O)c1ccc(-c2ccc(S(=O)(=O)CCC(=O)OCC)cc2)cc1 | 3.5% | -12.0% | 4.6% | -98.9* | -12.7%
Cc1ccc(C(=O)Nc2c(C)cc(-c3ccccc3)oc2=O)cc1 | 11.8% | -20.0% | 1.3% | 9.5 | -15.0%
O=C(NC(=S)/C(=C1\CCCCCN1)[N+](=O)[O-])c1ccccc1 | -9.3% | 3.1% | -7.0% | 4.5 | -1.1%
SMILES | HT1080 IDH1KD tx | DT40 TDP1 no CPT | HT1080NT lethal | IL1B secr inh | DT40 TDP1 CPT
COc1ccc(CC(=O)N2CCCC2)c(OC)c1 | -3.1% | -7.2% | -8.6% | 10.0 | 1.2%
CC(C)N(Cc1cc2ccccc2[nH]c1=O)C(=O)c1ccco1 | 0.7% | -2.7% | 9.2% | 8.0 | -15.4%
CCC(=O)N1CCN(c2ccccc2NC(=O)c2ccc(OC)c(Cl)c2)CC1 | 2.2% | ? | 9.2% | -24.0 | 1.3%
Cn1nc(-c2ccc(Cl)cc2)c2cc(C(=O)N3CCN(c4ccccc4)CC3)sc21 | -0.8% | ? | -4.3% | -9.1 | ?
CC1(CC(=O)N/N=C/c2ccc(-c3cccc(C(F)(F)F)c3)o2)OCCO1 | -1.0% | ? | 8.9% | -6.5 | ?
CC(C)(C)n1cnc2cc(NCc3cccs3)ccc21 | 2.8% | -17.2% | 2.1% | -59.2* | ?
CCOc1cccc(C(=O)Nc2ccc(NC(=O)c3cc4ccccc4o3)c(OC)c2)c1 | -12.0% | ? | ? | -1.2 | ?
Cc1ccc(C)c(S(=O)(=O)N2CCN(C(=O)C3CCN(c4ncnc5sc(C)c(C)c45)CC3)CC2)c1 | -9.9% | 10.3µM* | 5.3% | ? | 14.6µM*
COc1cccc(-c2cc(C(F)(F)F)n3nc(N)nc3n2)c1 | 2.0% | ? | 0.5% | -3.2 | -21.5%
Cc1c(C(=O)OCCOc2ccccc2)[nH]c2c1C(=O)CC(c1ccccc1)C2 (configuration not stated) | · | 0.146µM* | · | · | 0.231µM*
O=C(/C=C/c1ccccc1)NC(=S)Nc1ccccc1 | 1.1% | ? | -6.1% | -61.2* | -21.3%
COc1ccc(NC(=O)CSc2ccc3nnc(-c4cccnc4)n3n2)cc1OC | 2.6% | 0.4% | 21.8% | -30.0 | -3.3%
Cc1ccc(NS(=O)(=O)N2CCOCC2)cc1 | 1.5% | -1.0% | -7.5% | -4.1 | -13.8%
COc1cc2c(cc1CN1CCN(C(=O)c3cc(OC)c(OC)c(OC)c3)CC1)OCO2 | 1.7% | -18.9% | 18.6% | 25.2 | -16.8%
O=[N+]([O-])c1ccc(COc2ccc(-c3[nH]ncc3-c3ccc(Cl)cc3)c(O)c2)cc1 | 23.1µM* | 23.1µM* | ? | -92.1* | ?
Oc1ccccc1C1NN=C(c2ccccc2)S1 (configuration not stated) | -29.0% | -23.3% | -17.9% | 4.7 | -1.3%
COc1ccc(C(c2nnnn2C2CCCC2)N2CCc3ccccc3C2)cc1OC (configuration not stated) | -5.6%[9.24 µM] | ? | 6.0% | ? | ?
